TEAD-YAP inh: TEAD-YAP interaction inhibition. HEK-TIYL cells, TEAD-Gal4/YAP UAS-luciferase luminescence. AID 1259422. 1.4% of 640,000 active. inhibition, % at 9.12 µM; in the data active = inhibition above about 32%;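 note: 0% = median of test compound wells and 100% = reference inhibitor wells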
MITF primary: blocks human microphthalmia-associated transcription factor | AID 1259374 | AlphaScreen MITF homodimerization, bead proximity signal | 0.91% of 650,000 active | inhibition, % at 2.6 µM | O75030; in the data active = inhibition above about 50%;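 note: 0% = vehicle wells with protein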
Target sequence (O75030 whole entry, looked up): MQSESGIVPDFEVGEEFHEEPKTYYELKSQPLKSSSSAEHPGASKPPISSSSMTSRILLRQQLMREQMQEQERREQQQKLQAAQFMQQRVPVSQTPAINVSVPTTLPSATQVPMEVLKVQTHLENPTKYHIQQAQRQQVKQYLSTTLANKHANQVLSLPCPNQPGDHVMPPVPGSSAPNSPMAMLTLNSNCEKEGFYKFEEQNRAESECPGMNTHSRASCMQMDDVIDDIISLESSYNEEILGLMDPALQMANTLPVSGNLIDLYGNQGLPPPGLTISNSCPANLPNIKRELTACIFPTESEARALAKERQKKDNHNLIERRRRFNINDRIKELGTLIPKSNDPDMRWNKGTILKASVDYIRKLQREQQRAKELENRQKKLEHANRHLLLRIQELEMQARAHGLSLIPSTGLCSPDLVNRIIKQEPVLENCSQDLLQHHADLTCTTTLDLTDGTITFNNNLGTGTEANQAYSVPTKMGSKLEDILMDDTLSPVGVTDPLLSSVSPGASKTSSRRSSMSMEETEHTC
FBW7 activator: activators of human E3 ligase FBW7; Q969H0; AlphaScreen FBW7–phospho-cyclin E peptide binding, activator screen; normalized activity (activation), % at 26.1 µM; 0.13% of 650,000 active; AID 1259310; in the data active = normalized activity above about 1.9%;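 note: purified mutant Fbw7 with reduced substrate affinity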
GPR151 activ: human GPR151 activation; PathHunter beta-arrestin GPR151 cells, luminescence; activation, % at 11.2 µM; 1% of 650,000 active; AID 1508602; in the data active = activation above about 4.9%;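 note: 0% = median of compound wells and 100% = cells with positive control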
* = called active by the depositor. Compounds with a hit are over-represented: about 3.5% of the library has one in this group of screens.

SMILES	TEAD-YAP inh	MITF primary	FBW7 activator	GPR151 activ
Cc1ccc(-c2nnc(Nc3ccccc3)o2)cc1	44*	5	0	-10
Cc1cc(=O)[nH]c(N/N=C/c2ccc(O)cc2O)n1	2	76*	-1	1
CCOC(=O)c1ccccc1NC(=O)Cn1c(-c2nonc2N)nc2ccccc21	52*	2	0	0
COc1cc(-c2nc3ccc(C(=O)NCCc4ccccc4)cc3nc2-c2cc(OC)c(OC)c(OC)c2)cc(OC)c1OC	8	10	0	0
CNC(=O)C(NC(=O)c1ccccc1)=C1CCCCC1	43*	-3	0	-1
N#Cc1ccsc1NC(=O)/C=C/c1ccccc1	64*	-13	0	-11
COc1ccc(NC(=S)N/N=C2/CCCC(=O)C2)cc1	-33	14	0	1
Cc1ccc2nc(-c3cc(N)cc(N)c3)oc2c1	56*	9	0	-3
Cc1ccccc1NC(=O)Cn1c(=O)n(C(C)C)c(=O)c2oc3ccccc3c21	1	-1	0	2
COc1cccc(C2(O)CCN(C(=O)c3ccccc3C(=O)O)CC2)c1	27	-5	0	0
COC(CNC1CCCc2c1[nH]c1ccc(C)cc21)OC (centres undefined)	14	2	0	0
CSc1nnc2c(n1)OC(c1cc(O)ccc1Br)Nc1ccc(Br)cc1-2 (centres undefined)	6	11	0	-1
CCCNc1nc(Nc2ccccn2)nc2c1ncn2-c1ccsc1	62*	9	0	-1
C=CCN(c1ccc(C(=O)Nc2ccc(F)cc2)cc1)S(C)(=O)=O	2	-7	0	0
Cc1cc(NC(=O)CSc2nc3ccccc3c3nc(CCN4CCCCC4)nn23)n[nH]1	58*	15	1	-1
CCCCn1c(O)c(C=Nc2ccccc2)sc1=S	2	6	0	1
Cc1cc(NCCN(C(C)C)C(C)C)nc(Oc2ccccc2)n1	64*	-2	0	1
CCOC(=O)CSc1nc2cc(C(=O)NCCc3ccc(OC)c(OC)c3)ccc2c2nc3ccccc3n12	13	0	0	-1
N#Cc1ccc(Oc2ccc(N3C(=O)C4C5C=CC(C5)C4C3=O)cc2)cc1C#N (centres undefined)	40*	19	2	0
COc1ccc(OC)c(N2C(=O)C3CC(C)=C(C)CC3C2=O)c1 (centres undefined)	-1	5	0	-1
COc1cccc(N2CCN(C(=O)c3ccc(CS(=O)c4ccc(C)cc4)o3)CC2)c1 (centres undefined)	63*	-6	0	0
COc1ccc(Nc2ncnc3sc4c(c23)CCC4)cc1O	37*	5	0	-1
COc1ccccc1CN1CCN(C(=O)c2cccc(F)c2)CC1	4	49	0	0
COc1cccc(-c2csc3nnc(SCC(=O)c4ccc(NC(C)=O)cc4)n23)c1	3	10	13*	0
COc1ccccc1CNc1nc(C)nc2sc(C)cc12	48*	1	0	2
SMILES	TEAD-YAP inh	MITF primary	FBW7 activator	GPR151 activ
c1ccc(N2CCN(c3nc(NC4CC4)c4ncn(-c5ccsc5)c4n3)CC2)nc1	49*	0	0	1
COc1ccccc1NC(=O)Cn1c(=O)n(Cc2ccc(F)cc2)c(=O)c2cccnc21	16	5	0	1
O=C(OCCCN=C1NS(=O)(=O)c2ccccc21)c1cccc(Br)c1	-5	1	0	1
CCOc1ccc(-c2c3cc(O)c(=O)cc-3oc3cc(O)c(O)cc23)cc1	-5	111*	0	-1
c1ccc(-n2cnc3c(Nc4ccc5c(c4)OCO5)nc(Nc4ccc(-n5ccnc5)cc4)nc32)cc1	43*	18	0	1
CNc1nc2c(c(=O)[nH]c(=O)n2C)n1CC(O)CO (centres undefined)	1	-1	0	2
CC1CCc2c(sc(NC(=O)c3cccs3)c2C(=O)O)C1 (centres undefined)	61*	1	0	1
O=C(CC(Sc1cccc2cccnc12)c1ccc(OC(F)F)cc1)c1ccco1 (centres undefined)	51*	-14	-2	-2
Cc1ccc2sc(N(Cc3ccncc3)C(=O)Cc3ccc(F)cc3)nc2c1C	6	14	1	-3
O=C(COc1ccccc1)Nc1nccs1	-3	9	0	-10
COc1ccccc1C1NC(=O)c2[nH]nc(-c3ccc(C)cc3)c21 (centres undefined)	55*	9	0	1
COc1cc2nc(Nc3cnccn3)nc(Nc3cc(OC)c(OC)c(OC)c3)c2cc1OC	33*	15	0	1
